{"source": "the supplement of paper PMC8728848", "test_in_all_cases": "glycan array binding signal (z-score within array); higher = stronger binding", "conditions_in_all_cases": "glycan notation: IUPAC condensed, linker removed", "key": {"[1]": {"target": "Fuc(a1-2)Gal(b1-3)GlcNAc(b1-3)[Gal(b1-4)GlcNAc(b1-6)]Gal(b1-4)Glc", "procedure,_shortened": "(§1)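 Columns mapping to the same glycan were averaged after glycan names were converted to IUPAC-condensed notation. The data come from 3228 arrays in the Consortium for Functional Glycomics database, limited to those with an available protein sequence. Binding is reported as a within-array Z-score averaged across arrays of one protein sequence and across linkers.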"}, "[2]": {"target": "Fuc(a1-2)Gal(b1-3)GlcNAc(b1-3)[Neu5Ac(a2-6)Gal(b1-4)GlcNAc(b1-6)]Gal(b1-4)Glc", "procedure,_shortened": "as §1"}, "Fuc(a1-2)Gal(b1-4)Glc": {"target": "Fuc(a1-2)Gal(b1-4)Glc", "procedure,_shortened": "as §1"}, "[3]": {"target": "Fuc(a1-2)Gal(b1-4)GlcNAc6S", "procedure,_shortened": "as §1"}, "[4]": {"target": "Fuc(a1-2)[Gal(a1-3)]Gal(b1-4)GlcNAc(b1-3)[Fuc(a1-2)[Gal(a1-3)]Gal(b1-4)GlcNAc(b1-6)]GalNAc", "procedure,_shortened": "as §1"}, "[5]": {"target": "Fuc(a1-2)[Gal(a1-3)]Gal(b1-4)[Fuc(a1-3)]GlcNAc", "procedure,_shortened": "as §1"}, "[6]": {"target": "Fuc(a1-2)[GalNAc(a1-4)]Gal(b1-4)GlcNAc", "procedure,_shortened": "as §1"}, "Fuc(a1-4)GlcNAc": {"target": "Fuc(a1-4)GlcNAc", "procedure,_shortened": "as §1"}, "Gal(b1-3)Gal": {"target": "Gal(b1-3)Gal", "procedure,_shortened": "as §1"}, "[7]": {"target": "Gal(b1-3)GlcNAc(b1-3)Gal(b1-4)GlcNAc(b1-2)Man(a1-3)[Gal(b1-3)GlcNAc(b1-3)Gal(b1-4)GlcNAc(b1-2)Man(a1-6)]Man(b1-4)GlcNAc(b1-4)GlcNAc", "procedure,_shortened": "as §1"}, "[8]": {"target": "Gal(b1-3)GlcNAc(b1-3)Gal(b1-4)GlcNAc(b1-2)[Gal(b1-3)GlcNAc(b1-3)Gal(b1-4)GlcNAc(b1-6)]Man(a1-6)[Gal(b1-3)GlcNAc(b1-3)Gal(b1-4)GlcNAc(b1-2)Man(a1-3)]Man(b1-4)GlcNAc(b1-4)[Fuc(a1-6)]GlcNAc", "procedure,_shortened": "as §1"}, "[9]": {"target": "Gal(b1-3)[Fuc(a1-4)]GlcNAc", "procedure,_shortened": "as §1"}, "Gal(b1-4)Glc6S": {"target": "Gal(b1-4)Glc6S", "procedure,_shortened": "as §1"}, "[10]": {"target": "Gal(b1-4)GlcNAc(b1-2)[Gal(b1-4)GlcNAc(b1-4)]Man(a1-3)[Gal(b1-4)GlcNAc(b1-2)Man(a1-6)]Man(b1-4)GlcNAc(b1-4)GlcNAc", "procedure,_shortened": "as §1"}, "[11]": {"target": "Gal(b1-4)GlcNAc(b1-2)[Gal(b1-4)GlcNAc(b1-4)]Man(a1-3)[GlcNAc(b1-4)][Gal(b1-4)GlcNAc(b1-2)[Gal(b1-4)GlcNAc(b1-6)]Man(a1-6)]Man(b1-4)GlcNAc(b1-4)GlcNAc", "procedure,_shortened": "as §1"}, "[12]": {"target": "Gal(b1-4)GlcNAc(b1-3)Gal(b1-4)GlcNAc(b1-3)Gal(b1-4)GlcNAc(b1-2)Man(a1-3)[Gal(b1-4)GlcNAc(b1-3)Gal(b1-4)GlcNAc(b1-3)Gal(b1-4)GlcNAc(b1-2)Man(a1-6)]Man(b1-4)GlcNAc(b1-4)[Fuc(a1-6)]GlcNAc", "procedure,_shortened": "as §1"}, "[13]": {"target": "Gal(b1-4)GlcNAc(b1-3)GalNAc", "procedure,_shortened": "as §1"}, "[14]": {"target": "Gal(b1-4)GlcNAc(b1-3)[Fuc(a1-3)GlcNAc(b1-6)]Gal(b1-4)Glc", "procedure,_shortened": "as §1"}, "[15]": {"target": "GlcNAc(b1-3)Gal(b1-4)GlcNAc(b1-3)[GlcNAc(b1-3)Gal(b1-4)GlcNAc(b1-3)]GalNAc", "procedure,_shortened": "as §1"}, "[16]": {"target": "GlcNAc(b1-3)Gal(b1-4)GlcNAc(b1-6)[Gal(b1-3)]GalNAc", "procedure,_shortened": "as §1"}, "[17]": {"target": "GlcNAc(b1-3)[GlcNAc(b1-4)][GlcNAc(b1-6)]GlcNAc", "procedure,_shortened": "as §1"}, "[18]": {"target": "GlcNAc(b1-4)[GlcNAc(b1-6)]GalNAc", "procedure,_shortened": "as §1"}, "[19]": {"target": "Kdn(a2-3)Gal(b1-4)[Fuc(a1-3)]GlcNAc", "procedure,_shortened": "as §1"}, "[20]": {"target": "Man(a1-2)Man(a1-2)Man(a1-3)Man", "procedure,_shortened": "as §1"}, "[21]": {"target": "Man(a1-2)Man(a1-2)Man(a1-6)[Man(a1-3)]Man", "procedure,_shortened": "as §1"}, "Man(a1-2)Man(a1-3)Man": {"target": "Man(a1-2)Man(a1-3)Man", "procedure,_shortened": "as §1"}, "[22]": {"target": "Man(a1-2)Man(a1-3)[Man(a1-2)Man(a1-6)]Man", "procedure,_shortened": "as §1"}, "[23]": {"target": "Man(a1-2)Man(a1-3)[Man(a1-2)Man(a1-6)]Man(a1-6)[Man(a1-2)Man(a1-2)Man(a1-3)]Man", "procedure,_shortened": "as §1"}, "[24]": {"target": "Man(a1-2)Man(a1-6)[Man(a1-3)]Man(a1-6)[Man(a1-2)Man(a1-2)Man(a1-3)]Man", "procedure,_shortened": "as §1"}, "[25]": {"target": "Man(a1-2)Man(a1-6)[Man(a1-3)]Man(a1-6)[Man(a1-2)Man(a1-2)Man(a1-3)]Man(b1-4)GlcNAc(b1-4)GlcNAc", "procedure,_shortened": "as §1"}, "[26]": {"target": "Man(a1-3)[Man(a1-6)]Man(a1-6)[Man(a1-2)Man(a1-3)]Man(b1-4)GlcNAc(b1-4)GlcNAc", "procedure,_shortened": "as §1"}, "[27]": {"target": "Neu5Ac(a2-3)Gal(b1-3)GalNAc", "procedure,_shortened": "as §1"}, "[28]": {"target": "Neu5Ac(a2-3)Gal(b1-3)[Fuc(a1-4)]GlcNAc", "procedure,_shortened": "as §1"}, "[29]": {"target": "Neu5Ac(a2-3)Gal(b1-3)[GlcNAc(b1-6)]GalNAc", "procedure,_shortened": "as §1"}, "[30]": {"target": "Neu5Ac(a2-3)Gal(b1-3)]Neu5Ac(a2-3)Gal(b1-4)]GlcNAc", "procedure,_shortened": "as §1"}, "[31]": {"target": "Neu5Ac(a2-3)Gal(b1-4)GlcNAc(b1-2)Man(a1-3)[GlcNAc(b1-4)][Neu5Ac(a2-3)Gal(b1-4)GlcNAc(b1-2)Man(a1-6)]Man(b1-4)GlcNAc(b1-4)GlcNAc", "procedure,_shortened": "as §1"}, "[32]": {"target": "Neu5Ac(a2-3)Gal6S(b1-4)[Fuc(a1-3)]GlcNAc", "procedure,_shortened": "as §1"}, "Neu5Ac(a2-6)GalNAc": {"target": "Neu5Ac(a2-6)GalNAc", "procedure,_shortened": "as §1"}, "[33]": {"target": "Neu5Ac(a2-6)GalNAc(b1-4)GlcNAc", "procedure,_shortened": "as §1"}, "[34]": {"target": "Neu5Ac(a2-8)Neu5Ac(a2-3)[GalNAc(b1-4)]Gal(b1-4)Glc", "procedure,_shortened": "as §1"}, "[35]": {"target": "Neu5Ac(a2-8)Neu5Gc(a2-3)Gal(b1-4)GlcNAc", "procedure,_shortened": "as §1"}, "[36]": {"target": "Neu5Gc(a2-8)Neu5Gc(a2-3)Gal(b1-4)GlcNAc(b1-3)Gal(b1-4)GlcNAc", "procedure,_shortened": "as §1"}}, "note": "This is one part of a sample in which the strongest signals are shown more often than they occur.", "data": [{"binder": "Dectin2 (Homo sapiens), Q6EIG7 (protein) MMQEQQPQSTEKRGWLSLRLWSVAGISIALLSACFIVSCVVTYHFTYGETGKRLSELHSYHSSLTCFSEGTKVPAWGCCPASWKSFGSSCYFISSEEKVWSKSEQNCVEMGAHLVVFNTEAEQNFIVQQLNESFSYFLGLSDPQGNNNWQWIDKTPYEKNVRFWHLGEPNHSAEQCASIVFWKPTGWGWNDVICETRRNSICEMNKIYL", "values": [{"measurement": "glycan array binding signal (z-score)", "setting": "[1]", "value": -0.199}, {"measurement": "glycan array binding signal (z-score)", "setting": "[2]", "value": -0.182}, {"measurement": "glycan array binding signal (z-score)", "setting": "Fuc(a1-2)Gal(b1-4)Glc", "value": -0.165}, {"measurement": "glycan array binding signal (z-score)", "setting": "[3]", "value": 0.311}, {"measurement": "glycan array binding signal (z-score)", "setting": "[4]", "value": -0.136}, {"measurement": "glycan array binding signal (z-score)", "setting": "[5]", "value": -0.1}, {"measurement": "glycan array binding signal (z-score)", "setting": "[6]", "value": -0.122}, {"measurement": "glycan array binding signal (z-score)", "setting": "Fuc(a1-4)GlcNAc", "value": -0.102}, {"measurement": "glycan array binding signal (z-score)", "setting": "Gal(b1-3)Gal", "value": -0.111}, {"measurement": "glycan array binding signal (z-score)", "setting": "[7]", "value": 0.015}, {"measurement": "glycan array binding signal (z-score)", "setting": "[8]", "value": 1.31}, {"measurement": "glycan array binding signal (z-score)", "setting": "[9]", "value": -0.15}, {"measurement": "glycan array binding signal (z-score)", "setting": "Gal(b1-4)Glc6S", "value": -0.188}, {"measurement": "glycan array binding signal (z-score)", "setting": "[10]", "value": 0.09}, {"measurement": "glycan array binding signal (z-score)", "setting": "[11]", "value": -0.17}, {"measurement": "glycan array binding signal (z-score)", "setting": "[12]", "value": -0.086}, {"measurement": "glycan array binding signal (z-score)", "setting": "[13]", "value": -0.186}, {"measurement": "glycan array binding signal (z-score)", "setting": "[14]", "value": -0.161}, {"measurement": "glycan array binding signal (z-score)", "setting": "[15]", "value": -0.182}, {"measurement": "glycan array binding signal (z-score)", "setting": "[16]", "value": -0.196}, {"measurement": "glycan array binding signal (z-score)", "setting": "[17]", "value": 1.3}, {"measurement": "glycan array binding signal (z-score)", "setting": "[18]", "value": 1.29}, {"measurement": "glycan array binding signal (z-score)", "setting": "[19]", "value": -0.14}, {"measurement": "glycan array binding signal (z-score)", "setting": "[20]", "value": 10.3}, {"measurement": "glycan array binding signal (z-score)", "setting": "[21]", "value": 13.5}, {"measurement": "glycan array binding signal (z-score)", "setting": "Man(a1-2)Man(a1-3)Man", "value": 4.35}, {"measurement": "glycan array binding signal (z-score)", "setting": "[22]", "value": 7.43}, {"measurement": "glycan array binding signal (z-score)", "setting": "[23]", "value": 13.9}, {"measurement": "glycan array binding signal (z-score)", "setting": "[24]", "value": 3.05}, {"measurement": "glycan array binding signal (z-score)", "setting": "[25]", "value": 1.38}, {"measurement": "glycan array binding signal (z-score)", "setting": "[26]", "value": 1.16}, {"measurement": "glycan array binding signal (z-score)", "setting": "[27]", "value": 0.09}, {"measurement": "glycan array binding signal (z-score)", "setting": "[28]", "value": -0.165}, {"measurement": "glycan array binding signal (z-score)", "setting": "[29]", "value": -0.193}, {"measurement": "glycan array binding signal (z-score)", "setting": "[30]", "value": -0.206}, {"measurement": "glycan array binding signal (z-score)", "setting": "[31]", "value": -0.193}, {"measurement": "glycan array binding signal (z-score)", "setting": "[32]", "value": -0.193}, {"measurement": "glycan array binding signal (z-score)", "setting": "Neu5Ac(a2-6)GalNAc", "value": -0.176}, {"measurement": "glycan array binding signal (z-score)", "setting": "[33]", "value": -0.192}, {"measurement": "glycan array binding signal (z-score)", "setting": "[34]", "value": -0.177}, {"measurement": "glycan array binding signal (z-score)", "setting": "[35]", "value": -0.21}, {"measurement": "glycan array binding signal (z-score)", "setting": "[36]", "value": -0.206}]}]}
